Test results from PubChem BioAssay (NCATS).
Results filed as inconclusive are left out. Activity calls are given as the source filed them. Calls follow the shape of the dose curve; as a rule, active = well fitted curve in the direction sought with a large enough effect; inconclusive = small, poorly fitted or top-dose-only effect, or another doubt; inactive = no such curve, though single readings can be large; an effect the other way counts as inactive or inconclusive.

Key:
[1] = S16 Schwann cell viability assay (CellTiter-Glo assay) (AID 624031);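 also: native untransfected S16 rat Schwann cells; cellular ATP luminescence as a viability measure; nearly all actives have a fitted effect of over 70% in size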
Procedure, shortened: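 Cells were seeded at 500-750 per well in phenol red-free DMEM with 10% FBS and left overnight. Compounds or DMSO were pinned in, incubation ran 24 h at 37 °C/5% CO2, then CellTiter-Glo reagent was added and luminescence measured.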

AA1029 = experiment: qHTS profiling for inhibitors of Plasmodium falciparum proliferation (AID 504749); also: nearly all actives have a fitted effect of over 60% in size; conditions: P. falciparum in erythrocytes, SYBR Green DNA, 72 h; series mostly up to 28.7 µM
Procedure, shortened: (§1)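 Three-day growth assay of blood-stage parasites in erythrocytes (0.3% parasitemia, 2.5% hematocrit) at 37 C, 5% CO2, quantified by SYBR Green DNA staining after overnight detergent lysis.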

ATS95 = experiment: as above; conditions: P. falciparum in erythrocytes, SYBR Green DNA, 72 h; series mostly up to 28.7 µM
Procedure, shortened: as §1

CP185 = experiment: as above; conditions: P. falciparum in erythrocytes, SYBR Green DNA, 72 h; series mostly up to 28.7 µM
Procedure, shortened: as §1

CP192 = experiment: as above; conditions: P. falciparum in erythrocytes, SYBR Green DNA, 72 h; series mostly up to 28.7 µM
Procedure, shortened: as §1

CP194 = experiment: as above; conditions: P. falciparum in erythrocytes, SYBR Green DNA, 72 h; series mostly up to 28.7 µM
Procedure, shortened: as §1

CP203 = experiment: as above; conditions: P. falciparum in erythrocytes, SYBR Green DNA, 72 h; series mostly up to 28.7 µM
Procedure, shortened: as §1

CP211 = experiment: as above; conditions: P. falciparum in erythrocytes, SYBR Green DNA, 72 h; series mostly up to 28.7 µM
Procedure, shortened: as §1

CP217 = experiment: as above; conditions: P. falciparum in erythrocytes, SYBR Green DNA, 72 h; series mostly up to 28.7 µM
Procedure, shortened: as §1

CP247 = experiment: as above; conditions: P. falciparum in erythrocytes, SYBR Green DNA, 72 h; series mostly up to 28.7 µM
Procedure, shortened: as §1

CP250 = experiment: as above; conditions: P. falciparum in erythrocytes, SYBR Green DNA, 72 h; series mostly up to 12.8 µM
Procedure, shortened: as §1

CP252 = experiment: as above; conditions: P. falciparum in erythrocytes, SYBR Green DNA, 72 h; series mostly up to 12.8 µM
Procedure, shortened: as §1

CP256 = experiment: as above; conditions: P. falciparum in erythrocytes, SYBR Green DNA, 72 h; series mostly up to 28.7 µM
Procedure, shortened: as §1

CP269 = experiment: as above; conditions: P. falciparum in erythrocytes, SYBR Green DNA, 72 h; series mostly up to 28.7 µM
Procedure, shortened: as §1

ECU = experiment: as above; conditions: P. falciparum in erythrocytes, SYBR Green DNA, 72 h; series mostly up to 28.7 µM
Procedure, shortened: as §1

N140 = experiment: as above; conditions: P. falciparum in erythrocytes, SYBR Green DNA, 72 h; series mostly up to 28.7 µM
Procedure, shortened: as §1

P94_40 = experiment: as above; conditions: P. falciparum in erythrocytes, SYBR Green DNA, 72 h; series mostly up to 28.7 µM
Procedure, shortened: as §1

PC49 = experiment: as above; conditions: P. falciparum in erythrocytes, SYBR Green DNA, 72 h; series mostly up to 28.7 µM
Procedure, shortened: as §1

TAB109 = experiment: as above; conditions: P. falciparum in erythrocytes, SYBR Green DNA, 72 h; series mostly up to 12.8 µM
Procedure, shortened: as §1

TAB165 = experiment: as above; conditions: P. falciparum in erythrocytes, SYBR Green DNA, 72 h; series mostly up to 28.7 µM
Procedure, shortened: as §1

Measured: Potency

NCC[C@H](O)C(=O)N[C@H]1C[C@@H](N)[C@@H](O[C@H]2O[C@@H](CN)[C@@H](O)[C@@H](O)[C@@H]2N)[C@@H](O[C@H]2O[C@@H](CO)[C@@H](O)[C@@H]2O)[C@@H]1O
inactive: all assays above

CN[C@@H](C)[C@H]1CC[C@@H](N)[C@@H](O[C@@H]2[C@@H](O)[C@@H](O[C@H]3OC[C@@](C)(O)[C@@H](NC)[C@@H]3O)[C@H](N)C[C@@H]2N)O1 (tested in a mixture with another compound)
inactive: all assays above

C[C@@H]1O[C@H](O[C@@H]2C=C3CC[C@H]4[C@@H](CC[C@]5(C)[C@@H](c6ccc(=O)oc6)CC[C@]45O)[C@@]3(C)CC2)[C@@H](O)[C@H](O)[C@@H]1O
inactive: all assays above

CC(C)N(CC[C@@](C(N)=O)(c1ccccc1)c1ccccn1)C(C)C
inactive: all assays above

COc1cc(N)c(Cl)cc1C(=O)N[C@@H]1CN2CCC1CC2
inactive: all assays above

CCN[C@]1(c2cccs2)CCCCC1=O
not listed: P94_40
inactive: all other assays above

CN(C)[C@@H]1C(=O)C(C(N)=O)=C(O)[C@]2(O)C(=O)C3=C(O)c4c(O)ccc(Cl)c4[C@](C)(O)[C@H]3C[C@@H]12
inactive: all assays above

N[C@H]1C[C@H]1c1ccccc1
inactive: all assays above
